According to PubChem BioAssay AID1347426 (Functional Genomics Laboratory (NCATS/FGL), 2020):
In all, about 31,000 sequences went through this assay and about 1,400 (4.5%) were called active. Shown is part of a subset that was picked to be rich in actives. A number with no mark means an inactive call.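 The calls were made as follows: active = median seed-adjusted z-score above 1 or below -1; inactive = the rest.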

Test: Novel Modifiers of Survival Motor Neuron (SMN) Protein: Gene Identification via Genome-wide siRNA Screen;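 also: luminescence tracks full-length SMN protein made from the SMN2 reporter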
Details: HEK293T SMN2-luciferase reporter, siRNA knockdown, 72 h; actives lie on both sides
Summary of the method: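 Luciferase signal, proportional to full-length SMN made from an SMN2 cDNA reporter in stable HEK293T cells, was read 72 h after siRNA reverse transfection. Values were expressed as MAD scores after non-targeting-control normalization and log10 conversion; seed analysis flagged off-targets.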

| Sequence | median seed-adjusted z-score |
| --- | --- |
| GCUGUUAAGUAUGCCCUUATT against AKR1A1 | -0.255 |
| GGACCAUAACUCUUACGUATT against RBM26 | -0.967 |
| CUAUGAGGAAUGUCGCAGATT against XPO1 | 1.12 (active) |
| AGAUGUCCAGACCAAGAUATT against CREBL1 | -0.348 |
| GACACUUGCUUAGAAGUAATT against LRP12 | 0.416 |
| GCAAUUGUCUGAUUAAUCATT against MB | 0.504 |
| CCAUCGAUGUCUCUGCUAUTT against ABCA1 | -1.27 (active) |
| GACAGUCACUGAGCAUAGATT against PKD1L2 | -1.17 (active) |
| GAUCCAAAGUAACUAAACATT against HMGN3 | -0.182 |
| GGACGGUCGUGAUGGAUAATT against SAFB2 | 0.0394 |
| GGACAUGAACCUUAACGAATT against DIAPH2 | -0.0149 |
| GGUAUACACUGAAUAUCCUTT against LCP1 | -0.386 |
| CACAAGCAAGUUCAAAUAATT against FCRL4 | -0.39 |
| GCACUGCGACUGUACUCUATT against LRRC3B | 0 |
| GAGCAGAUCGAGAUCAAAATT against EVI5L | 0.0497 |
| GGAGGACGGCUUCUACGAATT against KCNJ9 | -0.0832 |
| CGUGUCAAAUAUUGGAUUATT against KLB | 0.221 |
| GGACUGAUUGGACUCCCAUTT against TNFRSF11A | -0.0833 |
| GCCUCCAAAGGUUACAUUUTT against UBE2E1 | 0.888 |
| CAUCUGAAGUGGUUAAGCATT against SLC25A26 | 0.0213 |
| GGACACAUCUCGGACAGCATT against KLK9 | -0.476 |
| GCAAUGCCCUCUAUCAAUATT against IP6K1 | -0.317 |
| GUGUAGGGAUAGUUACCAATT against ZNF518A | -0.252 |
| GAACACUCUAUGUCUAAUATT against MYNN | 0.0702 |
| CCACUCUCAUUGUGACUGATT against DDX54 | 0 |
| CUACCCAACCUGUAGCUAATT against UBE2J1 | -1.2 (active) |
| CUCUUGUACCAGUUCCUGATT against SLC25A35 | -0.762 |
| GGGUGUAAAAUGCACGUUUTT against CLDN16 | -0.868 |
| CCCUAGGCCUUUUACGAAATT against RAG1 | -1.35 (active) |
| GAGAAGACCUUUAUACGAATT against XPOT | 0.366 |
